# Screening results: PubChem BioAssay, National Center for Advancing Translational Sciences (NCATS)
# JMJD2A Tudor = JMJD2A Tudor domain (human) inhibition; O75164; AlphaScreen JMJD2A-Tudor / H3K4me3 peptide binding; Potency, µM (series often up to 114 µM), for the others: at the highest dose activity change, negative = inhibition, most hits filed as inhibitors; 390,000 tested, 4.4% active; also: potency is read from the fitted curve at half-maximal effect; % is scaled to controls: 0 for no effect and ±100 for the full control effect; nearly all actives have a fitted effect of over 50% in size
# PI5P4K alpha inh = PI5P4K alpha (human) kinase inhibition. 330,000 tested, 1.2% active. PI5P4Kalpha enzyme, ADP-Glo luminescence, 60 min; stronger effect = lower value. max response, %; active = max response of -50% or lower; inconclusive = between -30% and -50%; inactive = -30% or higher; also: value at the top dose of about 77 µM; % is scaled to controls: 0 for no effect and ±100 for the full control effect
#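 qHTS, 1536-well: enzyme/substrate mix, compound by pin tool, 5 microM ATP final; RT 60 min; ADP-Glo reagents 1 (45 min) then 2 (30 min); luminescence.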
# BAZ2B inh = BAZ2B (human) inhibition. AlphaScreen BAZ2B-H3K14Ac peptide displacement. Potency, µM (highest dose often 114 µM), for the others: top-dose activity change, negative = inhibition, usual class: inhibitors. AID 504333. 360,000 tested, 4.4% active; also: potency is read from the fitted curve at half-maximal effect; % is scaled to controls: 0 for no effect and ±100 for the full control effect; nearly all actives have a fitted effect of over 60% in size
#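 AlphaScreen displacement: compounds (up to 110uM) incubated 30 min at room temperature with a preformed 50 nM BAZ2B/50 nM biotinylated H3K14Ac peptide complex in PBS pH 7.4 with Tween-20. Donor and acceptor beads at 10 ug/mL final added, 20 min light-protected before reading.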
# GCN5L2 inh = GCN5L2 (KAT2A) acetyltransferase inhibition; GCN5L2 HAT assay, ThioGlo1 CoA-SH fluorescence; Potency, µM (doses to about 58.9 µM), for the others: at the highest dose activity change, negative = inhibition, actives largely listed as inhibitors; 390,000 tested, 0.21% active; AID 504327; also: potency is read from the fitted curve at half-maximal effect; % is scaled to controls: 0 for no effect and ±100 for the full control effect
#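 Enzyme at 20nM final was mixed with library compounds for 15 min at room temperature. Peptide H3(1-25) at 75uM, acetyl-CoA at 70uM and ThioGlo1 at 50uM were then added. Plates were read immediately and after 20 min (Ex340nm/Em540nm).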
# PLK1 PBD block = PLK1 (human) polo-box domain binding inhibition | 360,000 tested, 2.8% active | AID 720504 | P53350 | Plk1 PBD binding of FITC phosphopeptide, fluorescence polarization | Potency, µM, for the others: max response, negative = inhibition, actives largely listed as inhibitors; also: potency is read from the fitted curve at half-maximal effect; series mostly up to about 57 µM; % is scaled to controls: 0 for no effect and ±100 for the full control effect; nearly all actives have a fitted effect of over 65% in size
# Target sequence (P53350 whole entry, looked up, the tested form may be a part): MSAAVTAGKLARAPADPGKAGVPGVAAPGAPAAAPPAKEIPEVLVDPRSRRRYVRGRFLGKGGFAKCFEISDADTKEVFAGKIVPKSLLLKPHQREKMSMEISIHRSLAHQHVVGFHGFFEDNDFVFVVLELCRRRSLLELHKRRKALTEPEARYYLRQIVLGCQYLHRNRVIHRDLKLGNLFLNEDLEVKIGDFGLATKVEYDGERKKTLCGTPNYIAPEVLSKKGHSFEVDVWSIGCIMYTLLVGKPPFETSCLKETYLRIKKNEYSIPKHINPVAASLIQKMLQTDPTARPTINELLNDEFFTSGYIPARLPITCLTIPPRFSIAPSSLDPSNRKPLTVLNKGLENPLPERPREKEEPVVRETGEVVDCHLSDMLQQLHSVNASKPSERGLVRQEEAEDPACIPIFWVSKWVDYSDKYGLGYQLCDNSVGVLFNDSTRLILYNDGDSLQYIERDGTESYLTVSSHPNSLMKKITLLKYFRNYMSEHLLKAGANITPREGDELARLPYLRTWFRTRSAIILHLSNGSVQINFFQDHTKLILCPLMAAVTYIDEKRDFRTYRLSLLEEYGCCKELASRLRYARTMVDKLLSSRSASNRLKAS
# HP1b binding inh = inhibitors of HP1-beta chromodomain binding to methylated histone tails; P83916; AlphaScreen HP1-beta / biotin-H3K9me3 peptide binding; Potency, µM (series often up to 114 µM), without a hit: top-dose activity change, negative = inhibition, usual class: inhibitors; 390,000 tested, 0.56% active; AID 540317; also: potency is read from the fitted curve at half-maximal effect; nearly all actives have a fitted effect of over 70% in size
#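 HP1-beta protein (50 nM final) preincubated 30 min at room temperature with biotinylated H3(1-18)K9me3 peptide (50 nM) in PBS pH 7.4, 0.01% Tween-20, then compound added for 30 min. AlphaScreen streptavidin donor/nickel chelate acceptor beads (10 ug/mL final), 30 min dark, luminescence read.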
# The depositor's hits bear a star; ? = inconclusive; / = no result shown; ! = not confirmed by another sample; [ ] = another dose, or the depositor's remark. Hits are enriched below; roughly 7% of the tested compounds scored in any of these assays. Unless noted, calls follow the shape of the dose curve; as a rule, active = well fitted curve in the direction sought with a large enough effect; inconclusive = small, poorly fitted or top-dose-only effect, or another doubt; inactive = no such curve, though single readings can be large; an effect the other way counts as inactive or inconclusive.
SMILES,JMJD2A Tudor,PI5P4K alpha inh,BAZ2B inh,GCN5L2 inh,PLK1 PBD block,HP1b binding inh
COc1ccc(C(OC(=O)c2ccco2)C(=O)NC2CCCC2)cc1 (stereo not drawn),-13%,0,4%,-3%,-8%,-7%
O=C(Nc1ccccc1)Nc1nc(Nc2cc(F)cc(F)c2)nc(NC2CCCC2)n1,-21%,/,/,/,/,/
CC(C)c1ccc(/C=C(\c2nc3ccccc3[nH]2)S(=O)(=O)c2ccccc2)cc1,-14%,-2,-31%,-25%,-8%,0%
CC(=O)N1CCN(c2ccccc2NC(=O)c2ccc(-c3cccc([N+](=O)[O-])c3)o2)CC1,-20%,-6,-29%,-19%,-5%,25%
CCOc1ccc(S(=O)(=O)NC(C)C(=O)NC2CCCC2)cc1 (stereo not drawn),-14%,14,2%,-2%,-13%,16%
CCc1nc(C)cn1S(=O)(=O)c1ccc(Cl)c(Cl)c1OC,-12%,/,-33%,0%,/,11%
O=C(NCc1cccc(Cl)c1)c1oc(=O)c2ccccc2c1-c1ccccc1,-13%,/,-6%,1%,/,18%
CCn1c(-c2csc3ccccc23)n[nH]c1=S,13µM*,-18,-28%,4%,0%,-19%
Cc1c(C(=O)NCCc2ccccc2)oc2ccc(S(=O)(=O)N3CCOCC3)cc12,-16%,10,7%,0%,0%,20%
COc1cc(CN2CCC(C(=O)N3CCN(c4ccccc4F)CC3)CC2)ccc1O,2.5µM*,/,56µM*,3%,-2%,?
O=C(Nc1ccc(N2CCOCC2)cc1)c1nc2ccccc2s1,-6%,-2,-22%,19%,3%,31%
O=C1CC2CCCN2C=C1I (stereo not drawn),18µM*,-6,/,-2%,-13%,23%
O=C(Nc1ccc2c(c1)OC1(CCCC1)O2)C1CC1,?,/,-9%,-1%,27µM*,?
S=C(c1ccc(N2CCOCC2)cc1)N1CCOCC1,-22%,/,3%,-7%,27µM*,-30%
CCOC(=O)c1cc(C)nnc1C(=O)OCC,/,-1,/,/,-4%,/
CCOc1ccc(NC(=O)c2ccccn2)cc1,16µM*,-10,8%,0%,-16%,18%
COc1ccc(NC(=O)c2cc(C3CC3)nc3c2c(C)nn3-c2ccc(C)cc2)cc1OC,-13%,/,20%[57.1 µM],6%,/,58%
CCOc1ccc(NC(=O)/C(C=Nc2ccccc2)=C(\C)O)cc1,?,4,-15%,-15%,?,-15%
Cc1nn(-c2ccccc2)c(N)c1Sc1ccc([N+](=O)[O-])cc1,?,-16,-13%,?,12µM*,?
CCC(NC(=O)Nc1ccc(OC)c(OC)c1)c1c(-n2cccc2)sc2c1CCN(C)C2 (stereo not drawn),?,/,50µM*,-4%,/,?
COc1cccc(C=Nc2ccc(N3CCOCC3)cc2)c1O,-21%,5,-35%,-4%,-15%,13%
C#CCOCCOCCOCCNc1nc(N2CCN(C(=O)C([C@@H](C)CC)n3cc(C(N)Cc4ccc(O)cc4)nn3)CC2)nc(N2CCN(C(=O)[C@H](CCC(=O)O)n3cc(C(N)[C@H](C)CC)nn3)CC2)n1 (stereo partly drawn),?,-4,79µM*,2%,-2%,24%
Cc1ccc(SCc2c(C#N)c3ccccc3n2C)cc1,-27%[11.4 µM],-27,73%,-16%,5.3µM*,62%
Cc1csc2nc(COC(=O)c3ccc(NC(=O)C(C)C)cc3)cc(=O)n12,-21%,/,-7%,-8%,/,-1%
Cc1ccc(C)c(Nc2nn3c(=O)c4ccc(C(=O)NCCc5ccccc5)cc4nc3s2)c1,-2%,/,-11%,-2%,/,24%
Cc1cccc(C)c1OCc1nnc(SCC(=O)Nc2cccc(C(=O)N3CCOCC3)c2)n1C,?,2,-3%,3%,-9%,9%
CCn1c(CCCCc2n[nH]c(=S)n2CC)n[nH]c1=S,4.5µM*,-3,-29%,-1%,-8%,?
Cc1ccc([N+](=O)[O-])cc1S(=O)(=O)NCCc1c(C)[nH]c2ccccc12,?,7,50µM*,-4%,-4%,-31%
